This is part of a sample that, as a whole, favours compounds with a hit. Of some 79,000 tested, about 15% had one in any assay. A number with no mark means an inactive call. Activity calls are given as the source filed them. No stated cut-off is given here; in the data, active means growth inhibition above about 70%; inactive means the rest.
What was measured:
[1] = NCI Yeast Anticancer Drug Screen. Data for the rad50 strain (AID 155);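 further: 0% = growth of vehicle-only cultures of the same strain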; conditions: S. cerevisiae rad50 strain growth inhibition; at 50.0 µM; hits give high values
Summary of the method: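 A DNA repair-deficient yeast mutant serves as the test organism; compound-induced growth inhibition is calculated against vehicle-treated cells.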

[2] = NCI Yeast Anticancer Drug Screen. Data for the mec2-1 strain (AID 157); conditions: S. cerevisiae mec2-1 strain, at 50.0 µM, hits give high values
Summary of the method: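 mec2-1 yeast strain, carrying an alteration in DNA damage repair or cell cycle control, was exposed to compounds; growth inhibition was measured relative to vehicle-treated controls.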

[3] = NCI Yeast Anticancer Drug Screen. Data for the sgs1 mgt1 strain (AID 161);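 further: 0% = growth of cultures given vehicle only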; conditions: S. cerevisiae sgs1 mgt1 strain, at 50.0 µM, hits give high values
Summary of the method: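 Compounds are added to genetically altered yeast, and growth is compared with cultures given vehicle alone to give percent inhibition.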

[4] = NCI Yeast Anticancer Drug Screen. Data for the cln2 rad14 strain (AID 165);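 further: 0% = growth equal to vehicle treated cultures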; conditions: S. cerevisiae cln2 rad14 strain, at 50.0 µM, hits give high values
Summary of the method: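 Yeast carrying cln2 and rad14 alterations (cell cycle control and DNA damage repair) were exposed to compounds. Growth inhibition was measured against vehicle-treated controls.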

[5] = NCI Yeast Anticancer Drug Screen. Data for the bub3 strain (AID 167); conditions: S. cerevisiae bub3 mutant strain, at 50.0 µM, hits give high values
Summary of the method: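 Inhibition values come from growth of compound-treated mutant yeast normalised to vehicle-treated controls.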

[6] = NCI Yeast Anticancer Drug Screen. Data for the mlh1 rad18 strain (AID 175); conditions: S. cerevisiae mlh1 rad18 strain growth inhibition; at 50.0 µM; hits give high values
Summary of the method: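 Growth inhibition of the yeast strain was measured after compound exposure and expressed relative to vehicle-treated controls. The strain carries defined defects in DNA damage repair.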

Compound	growth inhibition [1]	growth inhibition [2]	growth inhibition [3]	growth inhibition [4]	growth inhibition [5]	growth inhibition [6]
CC(C)CC(NC(c1ccccc1)P(=O)(O)O)C(=O)O (configuration not stated)	-4.15%	-13.2%	-22.1%	-9%	-8.3%	-27.1%
CC(=O)OCC1OC(n2c(-c3ccc(C)cc3)cc(-c3ccccc3)c(C#N)c2=S)C(OC(C)=O)C(OC(C)=O)C1OC(C)=O (configuration not stated)	17.9%	9.35%	6.15%	-8.55%	27.9%	27.8%
OC1CCC2CCCCC2C1 (configuration not stated)	-7.3%	-16.9%	-15.4%	-25.1%	-1.95%	2.85%
CC1=NC(=O)CNN1C1=NNC2(C(=O)N1)c1ccccc1-c1ccccc12	-11.1%	-7.3%	-15.2%	0.85%	-7.3%	-25.1%
CNC(=S)Nc1cccc(C)c1	-3.1%	2.65%	4.55%	-8.55%	-10.4%	4.05%
N#Cc1c(-c2ccccc2)c(-c2ccccc2)cc2c(=O)c3ccc(Cl)cc3[nH]c12	-27.3%	3.25%	-2.9%	12.4%	7.2%	2.4%
CCCCCCCC/C=C\CCCCCCC(F)C(=O)O (configuration not stated)	25.4%	4.55%	16.2%	6.1%	-11.8%	-43%
CCCC(P(=O)(c1ccccc1)c1ccccc1)[P+](CC)(c1ccccc1)c1ccccc1 (configuration not stated)	84.6% (active)	78.2% (active)	85.9% (active)	54.6%	81.7% (active)	77.8% (active)
Cn1c(=O)c2c(nc(N/N=C/c3ccccc3C(=O)O)n2C)n(C)c1=O	-14.2%	-3.15%	-7.9%	12.3%	-66.5%	-15.3%
CC(C)NC(=O)OCc1c(COC(=O)NC(C)C)n(C)c2c1ccc1ccccc12	89.8% (active)	84.8% (active)	83.8% (active)	84.5% (active)	87.5% (active)	85.5% (active)
CCOC(=O)C(c1ccccc1)C(C)c1ccccc1 (configuration not stated)	-7.5%	-0.4%	1.85%	1.9%	-11.3%	-12.2%
COc1ccc(C=Nc2c(O)ccc3c2CCCC3)cc1OC	9.55%	4.7%	-6.1%	-49.3%	1.95%	14.9%
CCOC(=O)C(C)N1CCCCCCC1 (configuration not stated)	-19.9%	-13.5%	-2.3%	-26.2%	-6.15%	-0.8%
Cc1cc(O)c(C(c2c(O)cc(C)c(Cl)c2C)C(Cl)(Cl)Cl)c(C)c1Cl	26.1%	21.9%	30.9%	39.6%	20.6%	18.2%
CCOC(OCC)c1ccc(O)cc1	-4.4%	3.15%	20.3%	-19.2%	-2.2%	12.1%
Clc1ccc(CNc2ncnc3nc(Cl)[nH]c23)cc1	-14.4%	-14.9%	-4.6%	-41.2%	-10.2%	-23.9%
CC(=O)Nc1ccc(NC(=O)Nc2cccc(Cl)c2C)cc1	2.75%	-0.35%	3.05%	11.7%	17.4%	5.3%
CCOC(=O)C(=CNc1cc(OC)cc2cccnc12)C(=O)OCC	-12.8%	4.1%	0.15%	18.8%	16.1%	-11.4%
N#CC1(c2ccccc2)OC1(C#N)c1ccccc1 (configuration not stated)	3.1%	-14.6%	-4.8%	-22.2%	-11.2%	-7.6%
CC(CO)(NC(=O)c1ccccc1)C(=O)O (configuration not stated)	13.4%	9.25%	22.5%	11.1%	3.45%	23.4%
CC(=O)ON1CCC=NC1	19.7%	10.3%	-20.4%	8.05%	3.95%	-6.75%

Compound	growth inhibition [1]	growth inhibition [2]	growth inhibition [3]	growth inhibition [4]	growth inhibition [5]	growth inhibition [6]
COc1cccc(NC(=O)CC(=O)N2N=C(n3ccc4ccccc43)CC2c2ccccc2)c1 (configuration not stated)	-36.3%	-11.4%	-6%	11.1%	-3.1%	-16.6%
COC(=O)/C=C1/CC[C@H]2[C@@H]3CCC4=CC(=O)CC[C@]4(C)[C@H]3C(=O)C[C@]12C	42.5%	6.35%	14.3%	-28%	14.2%	33.2%
CC1(C)OC[C@@H](O)[C@H](C#N)CO1	17.6%	27.6%	3.75%	19.6%	-0.95%	-18.1%
CN(C)N=Nc1c(F)cccc1F	-5.85%	-13.8%	-28.6%	20.4%	8.9%	0.65%
O=C1OC(c2ccc([N+](=O)[O-])cc2)=N/C1=C\c1ccccc1	1.85%	4.5%	11.1%	5.45%	6.25%	-11.5%
CC(=O)N(C(C)=O)n1c(Cc2ccc(Cl)cc2)n[nH]c1=O	32.1%	-53.7%	-26.3%	-5.55%	-30.9%	-65%
CC(=O)SC1CS(=O)(=O)CC1SC(C)=O (configuration not stated)	60.8%	52.9%	59%	40.2%	44.5%	63.5%
O=C(Nc1c(Cl)c(Cl)c2c(c1Cl)Cc1cc(Cl)ccc1-2)C(Cl)Cl	36.9%	10.7%	1.5%	26.1%	3.85%	25.4%
Cc1cc2c(c(C(=O)NCCC(=O)N[C@@H](C)C(=O)OCc3ccccc3)c1)Oc1c(cc(C)cc1C(=O)NCCC(=O)N[C@@H](C)C(=O)OCc1ccccc1)S2	24%	10.8%	30.1%	28.8%	-9.8%	27.1%
O=C1OC2(OC2c2ccccc2)c2ccccc21 (configuration not stated)	0.25%	-8.95%	-37.2%	-15.2%	-29.8%	-22.1%
C1CCC(C(C2CCCCC2)C2CCCCC2)CC1	-16.9%	-0.65%	-8.6%	28%	-4.3%	-11.3%
COc1ccc(C(=O)/C=C/c2ccc(OCC(=N)N)cc2)cc1	-31.1%	-38.6%	-18.8%	-27.4%	-15.8%	-23.6%
Cn1c(COC(=O)NC2CCCCC2)c(COC(=O)NC2CCCCC2)c2ccc3cc(C=O)ccc3c21	5.95%	7.85%	-14.5%	-3.95%	-10.4%	-27.3%
COc1cc(C2c3cc4c(c(OC(=O)c5ccncc5)c3CC3COC(=O)C32)OCO4)cc(OC)c1OC (configuration not stated)	1.15%	-11.6%	35.8%	15.8%	5.8%	-0.05%
COc1ccc(-n2cc3c(=O)nccc-3c3ccccc32)cc1OC	-9.3%	-12.8%	1.2%	-10.6%	-18.6%	-0.6%
c1cn(C23C4C5C6C4C2C6C53)cn1 (configuration not stated)	2.65%	-11.2%	2.5%	18.1%	-6%	15.9%
CC(=O)c1ccc(C2CCC[C@H]2c2ccc(C(C)=O)cc2)cc1 (some centres not stated)	4.15%	-1.55%	1.75%	-40.2%	9.3%	-16.4%
CC(O)CNC(=O)C(C)O (configuration not stated)	11.8%	-27.6%	-25.8%	-5.45%	8.25%	7.6%
Nc1cc(S(=O)(=O)O)ccc1O	-1%	-16.1%	-21.9%	-41.9%	3.05%	-33.5%
O=C(CSCC(=O)c1ccc([N+](=O)[O-])cc1)c1ccc([N+](=O)[O-])cc1	-19.4%	-29.6%	9.85%	-0.65%	-20.1%	-5%
ClC(Cl)(Cl)C(=NNc1ccccc1)C(Cl)(Cl)Cl	-0.1%	16.4%	30.4%	50.5%	30.6%	69.5%
